KDM4E inh: inhibitors of human JMJD2E histone demethylase; B2RXH2; JMJD2E catalytic domain, FDH-coupled NADH fluorescence (FDH is formaldehyde dehydrogenase); Potency, µM (doses to about 57.1 µM), for the others: at the highest dose activity change, negative = inhibition, most hits filed as inhibitors; actives 1.6% (n = 230,000); active = well fitted inhibition curve with a large enough effect, not every such curve was filed as active; inconclusive = small, poorly fitted or top-dose-only effect, or another doubt; inactive = no such curve, though single readings can be large or run the other way;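 note: 0% = wells with enzyme and -100% = buffer wells without enzyme; nearly all actives have a fitted effect of over 50% in size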
BLM helicase inh: inhibitors of human Bloom syndrome helicase BLM; P54132; actives 0.2% (n = 350,000); Potency, µM (top dose mostly 56.1 µM), inactives show at the highest dose activity change, negative = inhibition, actives largely listed as inhibitors; recombinant BLM DNA unwinding, fluorescence dequenching; AID 2528;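 note: plate controls were vehicle for no effect and no enzyme for full effect; nearly all actives have a fitted effect of over 35% in size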
KAT2A inh: GCN5L2 (KAT2A) acetyltransferase inhibition. Q92830. GCN5L2 HAT assay, ThioGlo1 CoA-SH fluorescence. Potency, µM (series often up to 58.9 µM), inactives show at the top dose activity change, negative = inhibition, usual class: inhibitors. actives 0.21% (n = 390,000)
Target sequence (Q92830 whole entry, looked up): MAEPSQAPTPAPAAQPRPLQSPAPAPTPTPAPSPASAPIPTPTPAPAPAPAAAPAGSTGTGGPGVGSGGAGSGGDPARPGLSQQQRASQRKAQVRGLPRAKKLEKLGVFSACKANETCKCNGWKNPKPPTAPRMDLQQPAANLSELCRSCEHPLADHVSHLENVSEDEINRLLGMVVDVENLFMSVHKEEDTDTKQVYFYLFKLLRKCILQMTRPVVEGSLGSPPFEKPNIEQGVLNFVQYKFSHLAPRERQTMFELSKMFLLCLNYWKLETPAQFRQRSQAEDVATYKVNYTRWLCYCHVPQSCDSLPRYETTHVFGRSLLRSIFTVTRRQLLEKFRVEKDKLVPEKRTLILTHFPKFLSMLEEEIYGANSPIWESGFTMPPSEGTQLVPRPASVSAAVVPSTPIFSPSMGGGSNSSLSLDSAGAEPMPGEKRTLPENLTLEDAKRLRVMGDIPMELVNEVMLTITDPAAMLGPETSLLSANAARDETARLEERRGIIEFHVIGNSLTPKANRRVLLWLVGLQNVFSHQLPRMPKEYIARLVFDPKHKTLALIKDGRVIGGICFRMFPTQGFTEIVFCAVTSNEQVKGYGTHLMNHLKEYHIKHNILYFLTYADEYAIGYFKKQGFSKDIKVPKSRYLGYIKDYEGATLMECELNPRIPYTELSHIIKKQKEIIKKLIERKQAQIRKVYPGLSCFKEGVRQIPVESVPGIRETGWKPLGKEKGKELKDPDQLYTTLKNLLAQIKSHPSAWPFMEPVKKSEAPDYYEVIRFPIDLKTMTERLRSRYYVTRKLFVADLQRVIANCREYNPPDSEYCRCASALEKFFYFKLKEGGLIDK
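ThioGlo1-coupled HAT assay: 20nM GCN5L2, 70uM acetyl-CoA, 75uM H3(1-25) peptide, pH 7.5. Fluorescence read at 340/540nm at start and after 20 min at room temperature.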
TDP1 block: TDP1 (human) enzyme inhibition. Q9NUW8. recombinant TDP1, AlphaScreen DNA substrate cleavage. Potency, µM (doses to about 130 µM), inactives show at the highest dose activity change, negative = inhibition, usual class: inhibitors. actives 0.28% (n = 350,000). AID 485290; note: nearly all actives have a fitted effect of over 40% in size
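E. coli-derived human Tdp1, 1 nM final. Cpd preinc 15 min RT; substrate 15 nM final, 5 min RT; AS bead mix 10 ug/ml final, 10 min RT. Signal loss = tyrosine-FITC cleavage. No-enzyme wells = max signal.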
RECQ1 inh-1: inhibitors of human RECQ1 DNA helicase. P46063. RECQ1 DNA unwinding, red fluorescence kinetic read. Potency, µM (highest dose often 57.3 µM), inactives show top-dose activity, negative = inhibition, hits mostly inhibitors. actives 0.54% (n = 240,000). AID 2549;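 note: plate controls were vehicle for no effect and no enzyme for full effect; nearly all actives have a fitted effect of over 30% in size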
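RECQ1T1 50 nM; forked duplex (20 bp + 30-nt ss tails) 200 nM, ATP 2 mM final; pH 8.0, 2 mM MgCl2, 2.5 ug/ml poly(dI-dC); 15 min compound preincubation; discontinuous kinetic read over 2 h at RT.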
APEX1 inh: blocks human APE1 abasic DNA cleavage | recombinant APE1, TAMRA/BHQ-2 abasic DNA cleavage fluorescence | Potency, µM (series often up to 65.8 µM), for inactives: top-dose activity change, negative = inhibition, actives largely listed as inhibitors | actives 0.35% (n = 350,000) | AID 2517;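 note: plate controls were vehicle for no effect and reference inhibitor for full effect; nearly all actives have a fitted effect of over 55% in size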
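Step 1: APE1 (0.75 nM) with compound, 15 min RT. Step 2: add 50 nM fluorophore/quencher THF duplex. Step 3: three fluorescence reads 60 s apart (525/598 nm); read 3 minus read 1 = reaction progress.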
RECQ1 inh conf: confirmation of human RECQ1 helicase inhibitors. shares compounds with RECQ1 inh-1. actives 28% (n = 610). Potency, µM (top dose mostly 229 µM), for the others: at the highest dose activity change, negative = inhibition, actives largely listed as inhibitors. RECQ1 helicase DNA unwinding, fluorescence. AID 2708; note: nearly all actives have a fitted effect of over 45% in size
ADP FP counter: displaces ADP in a fluorescence polarization counter-screen for RECQ1 hits | shares compounds with RECQ1 inh-1 | ADP fluorescence polarization displacement counterscreen | Potency, µM (titrated, usually from 228 µM), for inactives: top-dose activity change, negative = inhibition, actives largely listed as inhibitors | actives 27% (n = 530); note: nearly all actives have a fitted effect of over 45% in size
RECQ1 inh-2: RECQ1 helicase inhibition confirmed, round 2 | shares compounds with RECQ1 inh-1 | actives 15% (n = 1,100) | Potency, µM (doses to about 119 µM), without a hit: at the highest dose activity, negative = inhibition, actives largely listed as inhibitors | recombinant RECQ1 DNA unwinding, red fluorescence; note: nearly all actives have a fitted effect of over 50% in size
* = called active by the depositor; i = inactive; ? = inconclusive; . = no result shown; [ ] = dose if it differs, or a comment. The sample as a whole holds a higher share of hits than the screen did. Unless noted, calls come from the whole dose curve; as a rule, active = well fitted curve in the direction sought with a large enough effect; inconclusive = small, poorly fitted or top-dose-only effect, or another doubt; inactive = no such curve, though single readings can be large; an effect the other way counts as inactive or inconclusive. Unless noted, % is set by controls: 0 for no effect and ±100 for the full control effect; potency is the fitted concentration of half-maximal effect.

SMILES	KDM4E inh	BLM helicase inh	KAT2A inh	TDP1 block	RECQ1 inh-1	APEX1 inh	RECQ1 inh conf	RECQ1 inh-2	others
O=C1C(C2=NC(C(=O)O)C3C(=O)N(c4ccccc4)C(=O)C23)=C(O)c2ccccc21 (stereo unspecified)	-1.0%	-0.7%	-7.8%	2.0%	-2.6%	-1.4%	15.0%	.	ADP FP counter=?
O=C(O)CN(CC(=O)O)Cc1cc2c(-c3ccccc3C(=O)O)c3cc(CN(CC(=O)O)CC(=O)O)c(=O)cc-3oc2cc1O	3.98µM*	15.8µM*	?	?	28.2µM*	.	112µM*	.	ADP FP counter=0.141µM*
COc1cccc(Cn2c(=O)c(-c3ccccc3)nc3cnc(N4CCNCC4)nc32)c1	.	3.2%	-14.9%	.	-7.9%	0.6%	.	.
CCN(Cc1ccccc1)S(=O)(=O)c1ccccc1Br	.	.	-8.7%	-14.9%[56.1 µM]	.	5.8%	.	.
Fc1cccc(CNc2ncnc3ccc(-c4cccnc4)cc23)c1	.	.	-3.3%	.	.	23.9%	.	.
COC(=O)C1=C(C)N2C(=O)CSC2=NC1c1ccc2c(c1)OCO2 (stereo unspecified)	-1.2%	-6.0%	-6.2%	2.1%	?	9.8%	.	-16.4%
NC(=O)CSc1nc2scc(-c3ccco3)c2c(=O)n1-c1ccccc1	?	?	-21.4%	-4.8%	28.2µM*	10.9%	?	?	ADP FP counter=-5.1%[91.9 µM]
O=c1c(O[C@@H]2O[C@H](CO)[C@@H](O)[C@H](O)[C@H]2O)c(-c2ccc(O)cc2)oc2cc(O)cc(O)c12	.	-0.2%	-2.4%	-0.8%	-2.7%	?	.	.
O=C(C[C@H]1C/C=C\C[C@H](NC(=O)OCC2c3ccccc3-c3ccccc32)C(=O)OC[C@H]2CCCN2C1=O)NCCO	.	.	0.2%	-14.1%	.	?	.	.
Cc1ccc2c(=O)cc(CSc3ccccc3)[nH]c2c1C	.	-7.2%	0.2%	-5.4%	.	.	.	.
O=C(O)c1ccccc1-c1c2ccc(=O)cc-2oc2cc(O)ccc12	.	31.6µM*	?	29.2%	31.6µM*	28.2µM*	112µM*	79.4µM*	ADP FP counter=0.501µM*
CC(C)(C)c1nn(-c2ccccc2)c2[nH]c(=O)c(CNCc3ccco3)cc12	?	-10.1%	5.5%	4.8%	0.0%	0.0%	.	.
CN(C)N=Nc1ccc(S(N)(=O)=O)cc1	4.6%	-1.5%	-5.7%	-3.6%	-8.6%	20.0%	.	.
CCC(=O)NC1Cc2ccccc2C(c2ccccc2)C1 (stereo unspecified)	.	.	-1.8%	8.5%	i	14.4%	.	.
Cc1ccc(Nc2nc(NCc3ccco3)nc3nccnc23)cc1	.	.	.	-9.5%	.	.	.	.
CCCC1OC2C[C@@H]3[C@H]4CCC5=CC(=O)C=C[C@]5(C)[C@H]4C(O)C[C@]3(C)[C@]2(C(=O)CO)O1 (stereo partly specified)	.	.	.	2.0%	.	.	.	.
CCC(=O)Nc1sccc1C(=O)OC	9.2%	0.2%	3.8%	6.6%	0.4%	-3.2%	.	.
COc1ccccc1N=Nc1ccc(O)c2ncccc12	.	-14.7%	-5.4%	.	.	-16.0%	.	.
O=c1c(-c2ccc(Cl)cc2)[n+]([O-])c2ccccc2n1O	-12.1%	-10.6%	-8.5%	-1.1%	-7.4%	24.1%	.	.
COc1cc(/C=N/NC(=O)C2=NNC(=O)C2C)ccc1O (stereo unspecified)	-13.1%	3.0%	0.0%	.	-9.0%	-0.3%	.	.
